Results as given in PubChem BioAssay AID1159580 (chemical genetic matrix, 2015).
Where “and” joins values, the source holds several entries; their conditions need not be identical. Equal entries are not always repeated. In all, about 5,500 compounds went through this assay and about 2,000 (36%) were called active. Another 18% or so got no clear call; they are omitted. Rule as the data show it: active = normalized growth mostly below about 0.91 (no sharp cut-off); inconclusive = no clear call, values can overlap the other calls; inactive = mostly above about 0.92. Some of the results follow.

Experiment: chemical genetic growth profiling, strain panel (AID 1159580);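 also: tested at 20 µM; growth read once vehicle control cultures reached saturation at 30 °C; 1 = growth at the plate median or of vehicle wells; lower values mean less growth of the strain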
Conditions: growth OD

Measured: normalized growth

CC(N)C(=O)OC(C)(C)Cc1ccc(Cl)cc1 (stereo unspecified)
inactive: S. cerevisiae deletion strains, locus YJR075W, strain HOC1, hits give low values 0.986 and 1 | S. cerevisiae deletion strains, locus YKL009W, strain mrt4, hits give low values 0.922 | S. cerevisiae deletion strains, locus YKL068W, hits give low values 0.992 | S. cerevisiae deletion strains, locus YKL085W, strain MDH1 (second series), hits give low values 0.98 | S. cerevisiae deletion strains, locus YKL085W, strain MDH1, hits give low values 0.98 | S. cerevisiae deletion strains, locus YKL160W, strain elf1, hits give low values 1.02 | S. cerevisiae deletion strains, locus YKL190W, strain CNB1, hits give low values 0.989 | S. cerevisiae deletion strains, locus YKR001C, strain vps1, hits give low values 1.03 | S. cerevisiae deletion strains, locus YKR026C, strain gcn3, hits give low values 0.998 | S. cerevisiae deletion strains, locus YKR091W, strain srl3, hits give low values 1.01 | S. cerevisiae deletion strains, locus YLL001W, strain dnm1, hits give low values 0.977 | S. cerevisiae deletion strains, locus YLL026W, hits give low values 1.01 | S. cerevisiae deletion strains, locus YLL041C, strain sdh2, hits give low values 1.02 | S. cerevisiae deletion strains, locus YLR027C, strain aat2, hits give low values 1.01 | S. cerevisiae deletion strains, locus YLR039C, strain RIC1, hits give low values 1.03 | S. cerevisiae deletion strains, locus YLR058C, strain SHM2, hits give low values 0.97 | S. cerevisiae deletion strains, locus YLR102C, strain apc9, hits give low values 0.995 | S. cerevisiae deletion strains, locus YLR113W, strain HOG1, hits give low values 1.01 | S. cerevisiae deletion strains, locus YLR221C, strain rsa3, hits give low values 1.02 | S. cerevisiae deletion strains, locus YLR258W, strain gsy2, hits give low values 1.02 | S. cerevisiae deletion strains, locus YLR262C, strain YPT6 (second series), hits give low values 1.06 | S. cerevisiae deletion strains, locus YLR262C, strain YPT6, hits give low values 0.986 | S. cerevisiae deletion strains, locus YLR268W, strain sec22, hits give low values 1.07 | S. cerevisiae deletion strains, locus YLR320W, strain mms22, hits give low values 1.04 | S. cerevisiae deletion strains, locus YLR330W, strain CHS5, hits give low values 0.988 | S. cerevisiae deletion strains, locus YLR342W, strain FKS1 (second series), hits give low values 0.928 | S. cerevisiae deletion strains, locus YLR342W, strain FKS1, hits give low values 1.02 | S. cerevisiae deletion strains, locus YLR357W, strain rsc2, hits give low values 1.03 | S. cerevisiae deletion strains, locus YLR370C, strain arc18, hits give low values 1.01 | S. cerevisiae deletion strains, locus YLR371W, strain rom2, hits give low values 0.986 | S. cerevisiae deletion strains, locus YLR384C, strain iki3, hits give low values 1.01 | S. cerevisiae deletion strains, locus YLR418C, strain cdc73, hits give low values 0.983 | S. cerevisiae deletion strains, locus YML016C, strain PPZ1, hits give low values 0.984 | S. cerevisiae deletion strains, locus YML032C, strain rad52, hits give low values 0.982 | S. cerevisiae deletion strains, locus YML120C, strain ndi1, hits give low values 1.02 | S. cerevisiae deletion strains, locus YML124C, strain tub3, hits give low values 0.985 | S. cerevisiae deletion strains, locus YMR058W, strain fet3, hits give low values 1.03 | S. cerevisiae deletion strains, locus YMR078C, strain ctf18, hits give low values 0.98 | S. cerevisiae deletion strains, locus YMR125W, strain sto1, hits give low values 1.01 | S. cerevisiae deletion strains, locus YMR129W, hits give low values 1.02 | S. cerevisiae deletion strains, locus YMR205C, strain PFK2, hits give low values 1.02 | S. cerevisiae deletion strains, locus YMR223W, strain ubp8, hits give low values 0.94 | S. cerevisiae deletion strains, locus YMR231W, strain pep5, hits give low values 1.02 | S. cerevisiae deletion strains, locus YMR263W, strain SAP30, hits give low values 0.984 and 1.02 | S. cerevisiae deletion strains, locus YMR307W, strain GAS1, hits give low values 1.04 | S. cerevisiae deletion strains, locus YNL067W, strain RPL9B, hits give low values 0.996 | S. cerevisiae deletion strains, locus YNL071W, strain lat1, hits give low values 1.02 | S. cerevisiae deletion strains, locus YNL128W, strain TEP1, hits give low values 0.975 and 1.02 | S. cerevisiae deletion strains, locus YNL153C, strain GIM3, hits give low values 0.992 | S. cerevisiae deletion strains, locus YNL175C, strain NOP13, hits give low values 1.04 | S. cerevisiae deletion strains, locus YNL183C, strain NPR1, hits give low values 0.982 | S. cerevisiae deletion strains, locus YNL197C, strain WHI3, hits give low values 1.09 | S. cerevisiae deletion strains, locus YNL209W, strain ssb2, hits give low values 1.02 | S. cerevisiae deletion strains, locus YNL224C, strain SQS1, hits give low values 1.05 | S. cerevisiae deletion strains, locus YNL233W, strain BNI4, hits give low values 0.983 | S. cerevisiae deletion strains, locus YNL248C, strain rpa49, hits give low values 1.02 | S. cerevisiae deletion strains, locus YNL250W, strain rad50, hits give low values 0.975 | S. cerevisiae deletion strains, locus YNL271C, strain bni1, hits give low values 1 | S. cerevisiae deletion strains, locus YNL298W, strain CLA4, hits give low values 0.981 | S. cerevisiae deletion strains, locus YNL307C, strain MCK1, hits give low values 0.972 | S. cerevisiae deletion strains, locus YNL322C, strain KRE1 (second series), hits give low values 1.01 | S. cerevisiae deletion strains, locus YNL322C, strain KRE1, hits give low values 0.986 | S. cerevisiae deletion strains, locus YNR049C, strain mso1, hits give low values 1.01 | S. cerevisiae deletion strains, locus YNR052C, strain pop2, hits give low values 0.986 | S. cerevisiae deletion strains, locus YOL006C, strain TOP1, hits give low values 1.05 | S. cerevisiae deletion strains, locus YOL012C, strain htz1 1 | S. cerevisiae deletion strains, locus YOL147C, strain pex11, hits give low values 0.988 | S. cerevisiae deletion strains, locus YOR001W, strain rrp6, hits give low values 1.06 | S. cerevisiae deletion strains, locus YOR061W, strain CKA2, hits give low values 0.975 | S. cerevisiae deletion strains, locus YOR069W, strain VPS5, hits give low values 0.981 | S. cerevisiae deletion strains, locus YOR070C, strain gyp1, hits give low values 1.02 | S. cerevisiae deletion strains, locus YOR080W, strain dia2, hits give low values 1.03 | S. cerevisiae deletion strains, locus YOR083W, strain WHI5 (second series), hits give low values 1.04 | S. cerevisiae deletion strains, locus YOR083W, strain WHI5, hits give low values 1.01 | S. cerevisiae deletion strains, locus YOR106W, strain vam3, hits give low values 1.07 | S. cerevisiae deletion strains, locus YOR136W, strain idh2, hits give low values 0.977 | S. cerevisiae deletion strains, locus YOR144C, strain elg1, hits give low values 0.988 | S. cerevisiae deletion strains, locus YOR184W, strain ser1, hits give low values 0.993 | S. cerevisiae deletion strains, locus YOR231W, strain MKK1, hits give low values 1.02 | S. cerevisiae deletion strains, locus YOR265W, strain rbl2, hits give low values 1.01 | S. cerevisiae deletion strains, locus YOR270C, strain vph1, hits give low values 1.09 | S. cerevisiae deletion strains, locus YOR290C, strain snf2, hits give low values 1.02 | S. cerevisiae deletion strains, locus YOR316C, strain cot1, hits give low values 0.99 | S. cerevisiae deletion strains, locus YPL051W, strain arl3, hits give low values 1.02 | S. cerevisiae deletion strains, locus YPL055C, strain LGE1, hits give low values 0.937 and 1.01 | S. cerevisiae deletion strains, locus YPL078C, strain atp4, hits give low values 1.01 | S. cerevisiae deletion strains, locus YPL106C, strain sse1, hits give low values 1.07 | S. cerevisiae deletion strains, locus YPL240C, strain hsp82, hits give low values 0.977 | S. cerevisiae deletion strains, locus YPL241C, strain CIN2, hits give low values 0.994 and 1.01 | S. cerevisiae deletion strains, locus YPL256C, strain CLN2, hits give low values 1.03 | S. cerevisiae deletion strains, locus YPR119W, strain clb2, hits give low values 0.989 | S. cerevisiae deletion strains, locus YPR141C, strain kar3, hits give low values 0.974 | S. cerevisiae deletion strains, locus YPR163C, strain tif3, hits give low values 0.993 | S. cerevisiae deletion strains, locus YPR167C, strain met16, hits give low values 0.993 | S. cerevisiae deletion strains, strain wtn01, hits give low values 0.995 | S. cerevisiae strains, strain wild type, hits give low values 0.982
